# Screens deposited in PubChem BioAssay by Sanford-Burnham Center for Chemical Genomics.
# Mac1 fbg inh: inhibitors of CD11b/CD18 adhesion to fibrinogen, primary screen, K562 cells, luminescence | ATPlite luminescence; Mn2+ added to activate the integrin | AID 1497, 2009 | Integrin beta-2 (Homo sapiens) + Integrin alpha-M (Homo sapiens), P05107+P11215 | inhibition, % at 10 µM | hit rate 0.54% among 93,000;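 active = primary inhibition of 50% or more at 10 µM, then 40% or more on retest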
# Target sequence (P05107 whole entry, looked up, other chains not shown): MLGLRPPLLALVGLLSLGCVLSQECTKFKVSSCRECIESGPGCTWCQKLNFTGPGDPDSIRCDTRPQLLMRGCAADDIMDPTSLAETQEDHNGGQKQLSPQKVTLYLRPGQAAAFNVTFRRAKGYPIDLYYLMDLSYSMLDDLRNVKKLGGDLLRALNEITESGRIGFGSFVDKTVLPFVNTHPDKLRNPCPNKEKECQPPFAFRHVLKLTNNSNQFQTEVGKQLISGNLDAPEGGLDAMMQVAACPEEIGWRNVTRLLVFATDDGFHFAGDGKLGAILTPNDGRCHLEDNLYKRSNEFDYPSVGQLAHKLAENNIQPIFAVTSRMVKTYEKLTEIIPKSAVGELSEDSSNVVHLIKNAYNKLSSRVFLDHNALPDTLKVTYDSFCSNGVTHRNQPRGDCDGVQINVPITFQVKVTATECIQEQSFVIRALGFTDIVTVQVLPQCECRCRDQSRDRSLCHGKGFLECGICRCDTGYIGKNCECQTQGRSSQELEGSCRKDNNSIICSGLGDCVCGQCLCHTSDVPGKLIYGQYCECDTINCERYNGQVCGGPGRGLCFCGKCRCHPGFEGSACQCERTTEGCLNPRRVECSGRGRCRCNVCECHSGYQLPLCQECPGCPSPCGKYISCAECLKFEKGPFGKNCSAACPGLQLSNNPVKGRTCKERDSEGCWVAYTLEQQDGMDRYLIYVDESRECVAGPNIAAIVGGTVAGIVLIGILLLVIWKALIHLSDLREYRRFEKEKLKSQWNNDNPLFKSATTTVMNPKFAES
# CYP2C9 inhib: blockers of cytochrome P450 2C9 activity – biochemical, luminescence, ADME assay, primary screen | CYP2C9 Supersomes, luciferin-H conversion | inhibition, % at 5 µM | P11712 | hit rate 20% among 96,000 | AID 777, 2007;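 active = blocking of liver enzyme CYP2C9 beyond about 50% at 5 µM, limit read from the data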
# CYP2C9 act: human CYP2C9 activators, primary screen, biochemical, luminescence. hit rate 1.4% among 96,000. activation factor at 5 µM. recombinant CYP2C9, luciferin-H conversion; stronger effect = higher value; factor 1 = untreated enzyme, 0 = blocked;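 active = activation factor of 2 or more for CYP2C9 at a 5 µM dose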;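 also: 0 = sulfaphenazole-blocked wells and 1 = vehicle-only wells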
# CYP2C19 act: human CYP2C19 activators, primary screen, biochemical, luminescence; Cytochrome P450 2C19 (Homo sapiens), P33261; recombinant CYP2C19, luciferin-H EGE luminescence; stronger effect = higher value; 0 = fully inhibited enzyme, 1 = untreated enzyme; activation factor at 5 µM; 96,000 tested, under 10 active; AID 1025, 2008;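 active = activation factor of at least 2 at 5 µM in the primary screen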;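 also: 0 = wells with 2.5 mM tranylcypromine and 1 = vehicle-only wells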
# Mac1 fbg enh: enhancers of CD11b/CD18 adhesion to fibrinogen, primary screen, K562 cells, luminescence; Integrin beta-2 (Homo sapiens) + Integrin alpha-M (Homo sapiens), P05107+P11215; ATPlite luminescence; activation, % at 10 µM; hit rate 0.07% among 93,000; AID 1499, 2009;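 active = 10 µM primary screen giving 50% or more activity, confirmed by 40% or more on retest at that dose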
# CYP2C19 inhib: blockers of cytochrome P450 2C19 activity – biochemical, luminescence, ADME assay, primary screen | P33261 | CYP2C19 Supersomes, luciferin-H EGE luminescence, 30 min | inhibition, % at 5 µM | hit rate 21% among 96,000 | AID 778, 2007;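 active = CYP2C19 inhibition above a set limit at 5 µM in the primary screen, cut at about 50% in these data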;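 also: plate controls were negative control wells for no effect and 2.5 mM tranylcypromine positive control for full effect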
# Active calls of the source: *; . = no result shown. Sampled rows, rich in hits. Any-hit rate of the full collection: about 28%.
SMILES,Mac1 fbg inh,CYP2C9 inhib,CYP2C9 act,CYP2C19 act,Mac1 fbg enh,CYP2C19 inhib
O=C(COC(=O)c1ccc(S(=O)(=O)N2CCCC2)cc1)NCc1ccc(Cl)cc1,-16,54*,0.5,0.6,-3,45
FC(F)(F)c1cnc(Sc2nnc(-c3cccs3)n2CC2CCCO2)c(Cl)c1 (stereo not drawn),6,-7,1.1,0.1,-2,89*
O=C1C(=C(O)c2ccccc2)C(=O)c2ccccc21,6,44,0.6,1,0,1
CCN(CC)S(=O)(=O)c1ccc(C(=O)NCc2n[nH]c(=S)n2Cc2ccccc2)cc1,10,14,0.9,1.1,-3,-7
CC(C)OP(=O)(c1ccc(N(C)C)cc1)C(O)c1c(Cl)cccc1Cl (stereo not drawn),-6,55*,0.4,0.2,-1,81*
CCCOc1ccc(OCCSc2ncccn2)cc1,-21,50*,0.5,0.5,0,47
Cn1c(-c2ccccc2)cnc1SCc1nc2ccccc2c(=O)[nH]1,-17,21,0.8,0,0,100*
NC(=O)C1CCN(C(=O)c2cc(S(=O)(=O)N3CCOCC3)c(Cl)cc2Cl)CC1,-28,0,1,1,-2,4
O=C(CSc1nnc2ccccn12)NC(=O)NC1CCCC1,-5,4,1,1,3,0
CC(=O)N1CCC(=O)N(C(C)C)c2ccccc21,.,4,1,1.1,.,-7
COc1cccc(-c2nnc3n2N=C(C(C)(C)C)CS3)c1,.,30,0.7,0.3,.,68*
COC(=O)C1=C(C)N(C2CCCC2)C(=O)C1(NC(C)=O)C(F)(F)F (stereo not drawn),48,-17,1.2,1.2,-7,-19
CCNS(=O)(=O)c1c(C)cc(N2CCCC2=O)cc1C,-12,50,0.5,0.8,1,24
O=C(NCCCn1ccnc1)c1cc2ccccc2oc1=O,-4,.,.,.,-4,.
O=S(=O)(Nc1nc2c(s1)CCCC2)c1ccc(F)cc1,2,34,0.7,0.8,-1,15
C=C(Cl)COc1cc(C)cc2oc(=O)cc(CC)c12,-13,52*,0.5,0.6,-2,43
CC1(C)CC(=O)C=C(NCCN2CCN(C(=O)Nc3ccccc3)CC2)C1,-31,-9,1.1,1,12,-2
CCCc1[nH]nc2c1C(c1ccncc1)C(C#N)=C(N)O2 (stereo not drawn),.,44,0.6,0.6,.,35
CCOC(=O)C(NC(C)=O)(N1CCc2ccccc2C1)C(F)(F)F (stereo not drawn),1,92*,0.1,0.3,-1,75*
COc1ccc(OC)c(NC(=O)CN2C(=O)NC3(CCOc4ccccc43)C2=O)c1 (stereo not drawn),-1,44,0.6,0.4,-1,57*
COC(=O)c1c(NC(C)=O)sc(Cc2ccccc2)c1C,.,22,0.8,0.7,.,30
CNC(=S)N1C2CCC1CC(NC(=O)NC13CC4CC(CC(C4)C1)C3)C2 (stereo not drawn),-2,-14,1.1,1,0,-2
Cc1cc(C(=O)CSc2n[nH]c(-c3ccccc3F)n2)c(C)n1Cc1cccs1,65,92*,0.1,0.4,-6,63*
CC12CC(NC(=O)N1c1cccc(C(=O)N3CCN(c4ccccn4)CC3)c1)c1ccccc1O2 (stereo not drawn),0,63*,0.4,0.6,0,44
CC(=O)c1sc(NC(=O)c2ccco2)nc1-c1ccccc1,-3,19,0.8,1,0,-1
SMILES,Mac1 fbg inh,CYP2C9 inhib,CYP2C9 act,CYP2C19 act,Mac1 fbg enh,CYP2C19 inhib
CCCOC(=O)C1C2C=CC(C2)C1C(=O)OCC(=O)c1ccccc1 (stereo not drawn),12,75*,0.3,0.1,0,91*
CCOC(=O)c1cc(C)n(-c2c(C)n(C)n(-c3ccccc3)c2=O)c1C,-3,-16,1.2,1.1,0,-7
CCN(C(=O)c1c(C)cc(=O)oc1C)c1ccc2c(c1)OCO2,1,0,1,0.8,-2,17
Cc1ccc(Cn2ccc(NC(=O)c3c(-c4ccccc4Cl)noc3C)n2)cc1,2,52*,0.5,0.7,1,25
COCCCNC(=O)c1cn(Cc2c(F)cccc2Cl)nn1,0,17,0.8,0.9,5,14
Cc1cn2c(-c3ccc(Cl)cc3)nnc2s1,-7,9,0.9,0.4,3,58*
CC(C)(C)NS(=O)(=O)c1ccc(NS(=O)(=O)Cc2ccccc2)cc1,-15,81*,0.2,0.3,-1,72*
O=C(O)C1CC=CCC1C(=O)Nc1ccccc1 (stereo not drawn),-11,18,0.8,0.8,0,15
COc1ccc(S(=O)(=O)n2oc(=O)cc2-c2ccccc2)cc1,-3,1,1,0.7,-4,30
CC1(C)CC2(CC(c3cccs3)c3cc(Cl)c(O)cc3O2)NC(=S)N1 (stereo not drawn),.,19,0.8,0.9,.,8
CCCOCCOC(=O)C1=C(C)NC(=O)NC1c1cc(Cl)c(O)c(OC)c1 (stereo not drawn),-24,3,1,0.9,0,6
CCOC(=O)C1=C(N)OC2=C(C(=O)CC(C)(C)C2)C1c1ccccc1OCC#N (stereo not drawn),-9,79*,0.2,0.3,2,71*
CCCN(CCC)CCNC(=O)CS(=O)Cc1nc(-c2ccc(C)cc2)oc1C (stereo not drawn),.,17,0.8,1,.,3
O=C(NCc1ccccc1)C12CC3CC(CC(C3)C1)C2,6,-3,1,0.7,-3,31
O=C(NCc1ccco1)C12CC3CC(C1)CC(C(=O)NCc1ccco1)(C3)C2,-8,-4,1,0.9,-4,14
CCCn1c(SCC(=O)Nc2sc(C)c(C)c2C(=O)OC)nc2c1c(=O)n(C)c(=O)n2C,-17,12,0.9,0.8,2,16
Cc1cc(C(=O)CSc2nc3ccccc3[nH]2)c(C)n1C,9,60*,0.4,0.1,-3,87*
Cc1cc(N/C=C/C(=O)c2cccc3ccccc23)no1,6,-33,1.3,0.4,2,57*
CC(C)Cn1c(-c2ccccc2F)n[nH]c1=S,6,46,0.5,0.2,0,81*
CN(C)S(=O)(=O)c1ccc(C(=O)Nc2cccnc2)cc1,-8,27,0.7,0.9,-5,12
CN(C)c1ccnc(-n2cccc2/C=N/OCc2cccc(F)c2)c1C#N,-30,46,0.5,0,4,97*
COCCN(C(=O)c1cccc(OC)c1)c1nnc(-c2ccncc2)s1,-11,80*,0.2,0,-3,100*
COc1ccc(NS(=O)(=O)c2ccc3c(c2)Cc2ccccc2-3)cn1,60,88*,0.1,0.6,-4,43
COc1ccc(C(=O)Cn2c(N3CCOCC3)nc3ccccc32)cc1OC,52,-6,1.1,1.2,-2,-16
